# Laboratory results as given in PubChem BioAssay (NCI).
# Several values for one entry are separate records, joined by “and”; a condition that tells them apart may be missing. Equal entries are not always repeated. The panel holds about 83,000 compounds, 20% with a hit somewhere; the sample as a whole holds those more often.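 Values shown are percent growth following 48 h exposure of cells in 96-well plates to a single concentration of compound; below 10 was considered active.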 Some structures have more than one record in an assay (separate samples or runs), and their calls can disagree. Activity calls are given as the source filed them.
# Tests used:
# Assay in all cases: NCI-60 one-dose screen, 48 h (100 = growth as untreated, 0 = no growth, -100 = all killed)
# [1] = test system: T-47D breast
# [2] = test system: BT-549 breast; settings: 10 µM unless noted
# [3] = test system: MDA-MB-435 melanoma
# [4] = test system: SW-620 colon
# [5] = test system: MCF7 breast
# [6] = test system: HCT-116 colon
# [7] = test system: HCC-2998 colon
# [8] = test system: KM12 colon
compound,measurement,setting,value
CCN(CC)CCC(CNc1ccnc2cc(Cl)ccc12)c1ccc(OC)cc1 (centres undefined),growth,[1]; 10 µM unless noted,57.9% (inactive) and 77.2% (inactive)
same,growth,[2],72.2% (inactive) and 66.1% (inactive)
same,growth,[3]; 10 µM unless noted,8.96% (active) and -30.1% (active)
same,growth,[4]; 10 µM unless noted,77.2% (inactive) and 61.2% (inactive)
same,growth,[5]; 10 µM unless noted,80.6% (inactive) and 72.3% (inactive)
same,growth,[6]; 10 µM unless noted,46.5% (inactive) and 39.4% (inactive)
same,growth,[7]; 10 µM unless noted,70.9% (inactive) and 52.7% (inactive)
same,growth,[8]; 10 µM unless noted,77.9% (inactive) and 75.8% (inactive)
O=[N+]([O-])c1ccc(/C=N\NC(=S)Nc2ccc(F)cc2)cc1,growth,[1]; 10 µM unless noted,94.5% (inactive) and 88.4% (inactive)
same,growth,[2],97.9% (inactive)
same,growth,[3]; 10 µM unless noted,109% (inactive) and 101% (inactive)
same,growth,[4]; 10 µM unless noted,106% (inactive) and 94.1% (inactive)
same,growth,[5]; 10 µM unless noted,89% (inactive) and 97.8% (inactive)
same,growth,[6]; 10 µM unless noted,71.7% (inactive) and 53% (inactive)
same,growth,[7]; 10 µM unless noted,106% (inactive) and 87.6% (inactive)
Cc1[nH]c(-c2nc3ccccc3[nH]2)c(C)c1C(=O)NC(C)C1CCCCC1 (centres undefined),growth,[1]; 10 µM,89% (inactive)
same,growth,[1]; 100 µM,-58.1% (active)
same,growth,[3]; 10 µM,37.5% (inactive)
same,growth,[3]; 100 µM,-94.8% (active)
same,growth,[4]; 10 µM,92.9% (inactive)
same,growth,[4]; 100 µM,-68.8% (active)
same,growth,[5]; 10 µM,71.1% (inactive)
same,growth,[5]; 100 µM,-73.7% (active)
same,growth,[6]; 10 µM,85.5% (inactive)
same,growth,[6]; 100 µM,-76.8% (active)
same,growth,[7]; 10 µM,97.9% (inactive)
same,growth,[7]; 100 µM,-82.6% (active)
same,growth,[8]; 10 µM,84.4% (inactive)
same,growth,[8]; 100 µM,-91.8% (active)
O=C(Nc1cccc(-n2ccc3c(NC(=O)c4ccccc4)nccc32)c1)c1ccc(Cl)c(C(F)(F)F)c1,growth,[1]; 10 µM unless noted,-36.7% (active) and 88.1% (inactive)
same,growth,[2],-75.1% (active) and 76.7% (inactive)
same,growth,[3]; 10 µM unless noted,-59% (active) and 54.9% (inactive)
same,growth,[4]; 10 µM unless noted,-73.8% (active) and 48.8% (inactive)
same,growth,[5]; 10 µM unless noted,-48.5% (active) and 37.4% (inactive)
same,growth,[6]; 10 µM unless noted,-99.1% (active) and 32.4% (inactive)
same,growth,[7]; 10 µM unless noted,-27.9% (active) and 64.4% (inactive)
CC(C)(C)c1ccc(O)c(CNC2CCCCC2)c1,growth,[1]; 10 µM unless noted,112% (inactive) and 75.9% (inactive)
same,growth,[2],85.1% (inactive)
same,growth,[3]; 10 µM unless noted,97.9% (inactive) and 96.6% (inactive)
same,growth,[4]; 10 µM unless noted,101% (inactive) and 98.5% (inactive)
same,growth,[5]; 10 µM unless noted,93% (inactive) and 93.8% (inactive)
same,growth,[6]; 10 µM unless noted,86.7% (inactive) and 88.3% (inactive)
same,growth,[7]; 10 µM unless noted,52.7% (inactive) and 104% (inactive)
CC1=C(/C=C/C(C)=C/C=C/C(C)=C/C=N/NC(=S)NC(=S)N/N=C/C=C(C)/C=C/C=C(C)/C=C/C2=C(C)CCCC2(C)C)C(C)(C)CCC1,growth,[1]; 10 µM unless noted,-5.98% (active)
same,growth,[2],-24.7% (active) and 5.7% (active)
same,growth,[3]; 10 µM unless noted,-47.1% (active) and -61.9% (active)
same,growth,[4]; 10 µM unless noted,-73.9% (active) and -83.4% (active)
same,growth,[5]; 10 µM unless noted,16.8% (inactive) and 9.28% (active)
same,growth,[6]; 10 µM unless noted,6.1% (active) and -84% (active)
same,growth,[7]; 10 µM unless noted,57.1% (inactive) and 12.3% (inactive)
same,growth,[8]; 10 µM unless noted,-8.44% (active) and -50.7% (active)
CC1(C)OB(c2ccc(Cn3cc(F)c(=O)[nH]c3=O)cc2)OC1(C)C,growth,[1]; 10 µM,102% (inactive)
same,growth,[1]; 50 µM,49.3% (inactive)
same,growth,[3]; 10 µM,83.6% (inactive)
same,growth,[3]; 50 µM,4.27% (active)
same,growth,[4]; 10 µM,95.8% (inactive)
same,growth,[4]; 50 µM,34.2% (inactive)
same,growth,[5]; 10 µM,100% (inactive)
same,growth,[5]; 50 µM,19.1% (inactive)
same,growth,[6]; 10 µM,101% (inactive)
same,growth,[6]; 50 µM,29.3% (inactive)
same,growth,[7]; 10 µM,104% (inactive)
same,growth,[7]; 50 µM,74.4% (inactive)
same,growth,[8]; 10 µM,99% (inactive)
same,growth,[8]; 50 µM,26.4% (inactive)
CCN(CC)C(=S)SSC(=S)N(CC)CC,growth,[1]; 10 µM unless noted,79.4% (inactive) and 87.3% (inactive)
same,growth,[2],90.6% (inactive) and 90.3% (inactive)
same,growth,[3]; 10 µM unless noted,83.3% (inactive) and 106% (inactive)
same,growth,[4]; 10 µM unless noted,77.2% (inactive) and 109% (inactive)
same,growth,[5]; 10 µM unless noted,71.4% (inactive) and 95.9% (inactive)
same,growth,[6]; 10 µM unless noted,58.6% (inactive) and 93.8% (inactive)
same,growth,[7]; 10 µM unless noted,91.9% (inactive) and 102% (inactive)
O=C(O)c1sccc1O,growth,[1]; 10 µM,53.9% (inactive)
same,growth,[1]; 100 µM,18.2% (inactive)
same,growth,[3]; 10 µM,77.8% (inactive)
same,growth,[3]; 100 µM,0.533% (active)
same,growth,[4]; 10 µM,93.3% (inactive)
same,growth,[4]; 100 µM,24% (inactive)
same,growth,[5]; 10 µM unless noted,15.4% [100 µM] (inactive)
same,growth,[6]; 10 µM unless noted,15.5% [100 µM] (inactive)
same,growth,[7]; 10 µM,109% (inactive)
same,growth,[7]; 100 µM,38.5% (inactive)
COc1ccc(S(=O)(=O)N2CCOCC2)cc1NC(=O)c1[nH]c(C)c2c1CCCCC2=O,growth,[1]; 10 µM unless noted,107% (inactive) and 42% (inactive)
same,growth,[2],116% (inactive) and 102% (inactive)
same,growth,[3]; 10 µM unless noted,105% (inactive) and 35.8% (inactive)
same,growth,[4]; 10 µM unless noted,103% (inactive) and 67.5% (inactive)
same,growth,[5]; 10 µM unless noted,91.1% (inactive) and 27.6% (inactive)
same,growth,[6]; 10 µM unless noted,109% (inactive) and 101% (inactive)
same,growth,[7]; 10 µM unless noted,102% (inactive) and 69.8% (inactive)
same,growth,[8]; 10 µM unless noted,110% (inactive) and 65% (inactive)
NC(=O)C1CC2C=CC1C2 (centres undefined),growth,[1]; 10 µM unless noted,101% (inactive) and 100% (inactive)
same,growth,[2],93% (inactive) and 112% (inactive)
same,growth,[3]; 10 µM unless noted,106% (inactive) and 100% (inactive)
same,growth,[4]; 10 µM unless noted,96.2% (inactive) and 97.5% (inactive)
same,growth,[5]; 10 µM unless noted,100% (inactive) and 102% (inactive)
same,growth,[6]; 10 µM unless noted,92.5% (inactive) and 91.5% (inactive)
same,growth,[7]; 10 µM unless noted,76.5% (inactive) and 110% (inactive)
CC(C)(O)Cn1cc(-c2ccc3nc(OC4CC4)ccc3c2)c2c(N)ncnc21,growth,[1]; 10 µM unless noted,47.6% (inactive) and 5.84% (active)
same,growth,[2],84.7% (inactive) and 66.4% (inactive)
same,growth,[3]; 10 µM unless noted,93.7% (inactive) and 61% (inactive)
same,growth,[4]; 10 µM unless noted,97.4% (inactive) and 63.8% (inactive)
same,growth,[5]; 10 µM unless noted,69.6% (inactive) and 39.6% (inactive)
same,growth,[6]; 10 µM unless noted,70.3% (inactive) and 52.4% (inactive)
same,growth,[7]; 10 µM unless noted,99.7% (inactive) and 89.4% (inactive)
same,growth,[8]; 10 µM unless noted,84.1% (inactive) and 56.8% (inactive)
O=C(/C=C\c1ccnc2ccccc12)c1ccc([N+](=O)[O-])cc1,growth,[1]; 10 µM unless noted,70.3% (inactive) and 59.3% (inactive)
same,growth,[2],80.4% (inactive) and 77.9% (inactive)
same,growth,[3]; 10 µM unless noted,93.2% (inactive) and 46.5% (inactive)
same,growth,[4]; 10 µM unless noted,80.6% (inactive) and 6.55% (active)
same,growth,[5]; 10 µM unless noted,75.8% (inactive) and 25.4% (inactive)
same,growth,[6]; 10 µM unless noted,0.905% (active) and -94% (active)
same,growth,[7]; 10 µM unless noted,82.7% (inactive)
CNC(=O)c1cc(Oc2ccc(NC(=O)Nc3ccc(Cl)c(C(F)(F)F)c3)cc2)ccn1,growth,[1]; 10 µM unless noted,-8.57% (active) and 7.49% (active)
same,growth,[2],-1.7% (active) and 24.4% (inactive)
same,growth,[3]; 10 µM unless noted,-27.3% (active) and -35.2% (active)
same,growth,[4]; 10 µM unless noted,13.5% (inactive) and 5.39% (active)
same,growth,[5]; 10 µM unless noted,2.9% (active) and 3.7% (active)
same,growth,[6]; 10 µM unless noted,0.741% (active) and 9.24% (active)
same,growth,[7]; 10 µM unless noted,-25.4% (active)
same,growth,[8]; 10 µM unless noted,2.65% (active) and -14.7% (active)
Oc1ccccc1/C=N\NC(=S)N/N=C/c1ccccc1O,growth,[1]; 10 µM unless noted,48.4% (inactive) and 51.6% (inactive)
same,growth,[2],47.3% (inactive) and 49.8% (inactive)
same,growth,[3]; 10 µM unless noted,56.3% (inactive) and 44.2% (inactive)
same,growth,[4]; 10 µM unless noted,47.5% (inactive) and 50.7% (inactive)
same,growth,[5]; 10 µM unless noted,25.6% (inactive) and 26.8% (inactive)
same,growth,[6]; 10 µM unless noted,28% (inactive) and 22.9% (inactive)
same,growth,[7]; 10 µM unless noted,33.8% (inactive) and 49.7% (inactive)
OCc1ccccn1,growth,[1]; 10 µM unless noted,107% (inactive)
same,growth,[2],103% (inactive)
same,growth,[3]; 10 µM unless noted,103% (inactive)
same,growth,[4]; 10 µM unless noted,104% (inactive)
same,growth,[5]; 10 µM unless noted,95.3% (inactive)
same,growth,[6]; 10 µM unless noted,104% (inactive)
same,growth,[7]; 10 µM unless noted,109% (inactive)
O=C1c2ccccc2C(=O)c2c(NCCNCCO)ccc(NCCNCCO)c21,growth,[1]; 10 µM unless noted,-3.06% (active) and 10.5% (inactive) and 31.6% (inactive)
same,growth,[2],6.06% (active) and 86.7% (inactive) and 62.6% (inactive)
same,growth,[3]; 10 µM unless noted,22.6% (inactive) and 43.5% (inactive) and 20.8% (inactive)
same,growth,[4]; 10 µM unless noted,12.2% (inactive) and 27.3% (inactive) and 22.2% (inactive)
same,growth,[5]; 10 µM unless noted,-1.56% (active) and 6.38% (active) and 2.38% (active)
same,growth,[6]; 10 µM unless noted,-21.4% (active) and 22.7% (inactive) and 17.7% (inactive)
ClC/C=C/CSc1ncnc2nc[nH]c12,growth,[1]; 10 µM unless noted,98% (inactive) and 99.5% (inactive)
same,growth,[2],102% (inactive) and 158% (inactive)
same,growth,[3]; 10 µM unless noted,108% (inactive) and 103% (inactive)
same,growth,[4]; 10 µM unless noted,98.8% (inactive) and 110% (inactive)
same,growth,[5]; 10 µM unless noted,99.8% (inactive) and 93.7% (inactive)
same,growth,[6]; 10 µM unless noted,105% (inactive)
same,growth,[7]; 10 µM unless noted,106% (inactive) and 108% (inactive)
same,growth,[8]; 10 µM unless noted,113% (inactive) and 105% (inactive)
CC1CCCc2sc3nc(NNC(=O)c4cnccn4)n(-c4ccccc4)c(=O)c3c21 (centres undefined),growth,[1]; 10 µM unless noted,10.9% (inactive) and 3.31% (active)
same,growth,[2],12.8% (inactive)
same,growth,[3]; 10 µM unless noted,27.9% (inactive) and 21.5% (inactive)
same,growth,[4]; 10 µM unless noted,23.7% (inactive) and 19.7% (inactive)
same,growth,[5]; 10 µM unless noted,6.57% (active) and 0.695% (active)
same,growth,[6]; 10 µM unless noted,7.09% (active) and -13.3% (active)
